Results taken from PubChem BioAssay (Tox21).
Several values for one entry are separate records, joined by “and”; a condition that tells them apart may be missing. Equal entries are not always repeated. Records with an inconclusive call do not appear. Activity calls are given as the source filed them. Unless noted, calls follow the shape of the dose curve; as a rule, active = well fitted curve in the direction sought with a large enough effect in the repeat runs; inconclusive = weak or mixed curves; inactive = no such curve, though single readings can be large; an effect the other way counts as inactive or inconclusive.

Assays:
[1] = qHTS assay for small molecule agonists of the p53 signaling pathway (AID 651631; calls by dose curve; also: nearly all actives have a fitted effect of over 15% in size)
Procedure, shortened: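 HCT-116 cells carrying a stable p53 response element–beta-lactamase reporter were plated, rested 5 h at 37 °C, then exposed to compound in DMSO for 16 h at 37 °C; reporter activity was read as FRET substrate fluorescence after 2 h at room temperature.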

[2] = qHTS assay for small molecules that induce genotoxicity in human embryonic kidney cells expressing luciferase-tagged ATAD5 (AID 651632); also: nearly all actives have a fitted effect of over 15% in size
Procedure, shortened: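 Test compounds were delivered by pin tool onto HEK293T reporter cells (2,000/well) expressing ATAD5 fused to luciferase. After 16 hr at 37C, 5% CO2, Amplite was added for 30 min at room temperature and luminescence was measured.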

[3] = qHTS assay for small molecules that induce genotoxicity in human embryonic kidney cells expressing luciferase-tagged ATAD5 - cell viability (AID 651634; calls by dose curve; also: nearly all actives have a fitted effect of over 25% in size)
Procedure, shortened: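 Quantitative high-throughput format. HEK293T cells expressing ATAD5 fused to luciferase were plated at 2,000 cells/well and treated 15.5 hr with compound versus DMSO. Viability was determined by fluorescent live-cell protease substrate, 30 min at 37C.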

[4] = qHTS assay for small molecule disruptors of the mitochondrial membrane potential - cell viability (AID 720634; calls by dose curve;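 also: human HepG2 liver cancer cells; nearly all actives have a fitted effect of over 20% in size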)
Procedure, shortened: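 Same-well counter-screen: following the MMP dye addition, CellTiter-Glo was added to 1 hr compound-treated HepG2 cells and luminescence read after 30 min at room temperature.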

[5] = qHTS assay for small molecule disruptors of the mitochondrial membrane potential (AID 720635)
Procedure, shortened: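 HepG2 cells (2,000/well) attached overnight at 37C, then took compound for 1 hr at 37C, 5% CO2. Mito-MPS dye was added for 30 min; fluorescence was read at 490/535 nm (monomers) and 540/590 nm (aggregates).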

[6] = qHTS assay to test for compound auto fluorescence at 590 nm (red) in HepG2 cells (AID 720674)
Procedure, shortened: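 Compound auto-fluorescence is scored relative to Rose Bengal sodium, measured at 540/590 nm in live HepG2 cultures after 1 hr compound contact (37 C, 5% CO2).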

[7] = qHTS assay to test for compound auto fluorescence at 535 nm (green) in HepG2 cells (AID 720675)
[8] = qHTS assay to test for compound auto fluorescence at 460 nm (blue) in HEK293 cells (AID 720678)
Procedure, shortened: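 Blue-channel (Ex/Em 405/460 nm) intensity measured in HEK293 cultures after overnight compound exposure at 37C; signal expressed relative to triamterene. Cells plated 2,000 per well in 10% dialyzed FBS medium and allowed 4-5 hr to attach.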

[9] = qHTS assay to test for compound auto fluorescence at 590 nm (red) in HEK293 cells (AID 720679)
Procedure, shortened: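 Red-channel autofluorescence (Ex/Em 540/590 nm; Rose Bengal sodium reference) was measured after overnight 37C, 5% CO2 exposure of attached HEK293 cells, 2,000 per well in medium with 10% dialyzed FBS.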

[10] = qHTS assay to test for compound auto fluorescence at 535 nm (green) in HEK293 cells (AID 720680)
[11] = qHTS assay to test for compound auto fluorescence at 535 nm (green) in HEK293 cell free culture (AID 720682)
Procedure, shortened: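 Read-out: 485/535 nm fluorescence intensity, calibrated against fluorescein. Medium only (DMEM + 10% FBS, no cells); test compound or DMSO vehicle added by pintool before plate reading.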

[12] = qHTS assay to test for compound auto fluorescence at 590 nm (red) in HEK293 cell free culture (AID 720683)
Procedure, shortened: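 Tox21 10K library compounds were pinned into cell-free DMEM with 10% FBS and fluorescence was read at excitation 540 nm. Activity is expressed as Rose Bengal sodium equivalency.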

[13] = qHTS assay to test for compound auto fluorescence at 590 nm (red) in HepG2 cell free culture (AID 720684)
Procedure, shortened: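 Readout: intrinsic compound fluorescence at 590 nm emission after 540 nm excitation, scaled to Rose Bengal sodium. Matrix was cell-free MEM with 10% FBS; DMSO vehicle wells served as control.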

[14] = qHTS assay to test for compound auto fluorescence at 460 nm (blue) in HepG2 cell free culture (AID 720685)
Procedure, shortened: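 Cell-free plates of MEM plus 10% FBS received 23 nL compound or DMSO vehicle; blue-channel (405/460 nm) intensity scored against triamterene as reference fluorophore.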

[15] = qHTS assay to test for compound auto fluorescence at 535 nm (green) in HepG2 cell free culture (AID 720686)
[16] = qHTS assay to test for compound auto fluorescence at 460 nm (blue) in HepG2 cells (AID 720687)
Procedure, shortened: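 Cells (2,000/well in MEM with 10% FBS) attached overnight at 37 C, then were exposed to compound or DMSO for 1 hr at 37 C, 5% CO2. Fluorescence read at Ex/Em 405/460 nm, expressed as triamterene-equivalent signal.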

[17] = target: Glucocorticoid receptor (Homo sapiens) (UniProt P04150); assay: qHTS assay to identify small molecule agonists of the glucocorticoid receptor (GR) signaling pathway (AID 720691; active = well fitted activation curve with a large enough effect in the signal ratio in the repeat runs, not every such curve was filed as active; the % refers to the signal ratio)
Chain of Glucocorticoid receptor (Homo sapiens) (P04150 whole entry, looked up): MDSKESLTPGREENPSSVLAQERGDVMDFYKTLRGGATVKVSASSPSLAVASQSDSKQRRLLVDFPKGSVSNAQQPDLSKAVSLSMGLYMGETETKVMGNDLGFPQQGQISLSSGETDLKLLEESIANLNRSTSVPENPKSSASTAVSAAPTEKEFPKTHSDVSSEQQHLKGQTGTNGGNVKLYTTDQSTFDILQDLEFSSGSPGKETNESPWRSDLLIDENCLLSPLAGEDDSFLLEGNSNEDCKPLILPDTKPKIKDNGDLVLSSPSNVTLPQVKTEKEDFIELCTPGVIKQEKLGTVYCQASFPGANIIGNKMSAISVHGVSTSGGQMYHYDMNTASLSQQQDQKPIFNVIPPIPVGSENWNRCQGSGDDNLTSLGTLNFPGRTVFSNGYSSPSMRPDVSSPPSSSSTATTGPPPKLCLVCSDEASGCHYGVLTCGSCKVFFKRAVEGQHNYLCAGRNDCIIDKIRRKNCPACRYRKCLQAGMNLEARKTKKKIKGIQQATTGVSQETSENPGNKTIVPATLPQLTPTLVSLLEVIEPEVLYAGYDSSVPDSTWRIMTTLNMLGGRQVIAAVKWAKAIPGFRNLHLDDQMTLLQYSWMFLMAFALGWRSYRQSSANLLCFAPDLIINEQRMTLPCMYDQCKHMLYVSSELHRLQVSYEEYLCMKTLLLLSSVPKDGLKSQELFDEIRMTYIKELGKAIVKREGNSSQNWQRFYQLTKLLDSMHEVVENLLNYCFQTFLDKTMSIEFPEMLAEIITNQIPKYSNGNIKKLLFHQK
Procedure, shortened: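 A HeLa cervical cancer line expressing GR and a glucocorticoid response element-driven beta-lactamase gene is treated with compounds for 18 h; LiveBLAzer B/G FRET substrate is then applied and fluorescence read.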

[18] = target: Glucocorticoid receptor (Homo sapiens) (UniProt P04150); assay: qHTS assay to identify small molecule antagonists of the glucocorticoid receptor (GR) signaling pathway (AID 720692; active = well fitted inhibition curve with a large enough effect in the signal ratio in the repeat runs, not every such curve was filed as active; the % refers to the signal ratio)
Procedure, shortened: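 GRE-bla HeLa line, dex-stimulated (5 nM final). Compound exposure 18 h, 37 C. Beta-lactamase FRET read after 2 h RT substrate.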

[19] = qHTS assay to identify small molecule antagonists of the glucocorticoid receptor (GR) signaling pathway - cell viability counter screen (AID 720693); also: nearly all actives have a fitted effect of over 55% in size
[20] = qHTS assay for identifying genotoxic compounds that show differential cytotoxicity against isogenic chicken DT40 cell lines with known DNA damage response pathways - wild type cell line (AID 743012); also: nearly all actives have a fitted effect of over 60% in size
Procedure, shortened: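 300 wt DT40 cells/well; cpd (DMSO) pintool-transferred after ~0.5 h at 37 C/5% CO2; 40 h incubation; CellTiter-Glo added, 30 min RT; luminescence read.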

[21] = qHTS assay for identifying genotoxic compounds that show differential cytotoxicity against isogenic chicken DT40 cell lines with known DNA damage response pathways - Rev3 mutant cell line (AID 743014); also: nearly all actives have a fitted effect of over 55% in size
[22] = qHTS assay for identifying genotoxic compounds that show differential cytotoxicity against isogenic chicken DT40 cell lines with known DNA damage response pathways - Rad54/Ku70 mutant cell line (AID 743015); also: nearly all actives have a fitted effect of over 60% in size
[23] = qHTS assay to identify small molecule antagonists of the androgen receptor (AR) signaling pathway - cell viability counter screen (AID 743033; also: nearly all actives have a fitted effect of over 45% in size)
[24] = qHTS assay to identify small molecule antagonists of the androgen receptor (AR) signaling pathway using the MDA cell line - cell viability counter screen (AID 743041; also: nearly all actives have a fitted effect of over 45% in size)
Procedure, shortened: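 qHTS viability read-out; MDA-kb2 AR-luc; R1881-stimulated; 16 h exposure at 37C, 0% CO2; CellTiter-Fluor, 30 min; fluorescence intensity.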

[25] = qHTS assay to identify small molecule antagonists of the thyroid receptor (TR) signaling pathway - cell viability counter screen (AID 743064); also: nearly all actives have a fitted effect of over 50% in size
Procedure, shortened: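 GH3.TRE-Luc rat pituitary cells carrying a TRE-luciferase reporter were treated with compound plus 1 nM T3 (final) for 23.5 h at 37 °C. Viability was then read in the same wells by CellTiter-Fluor fluorescence after a further 30 min.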

[26] = qHTS assay to identify small molecule antagonists of the thyroid receptor (TR) signaling pathway (AID 743065); also: nearly all actives have a fitted effect of over 55% in size
Procedure, shortened: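 GH3.TRE-Luc rat pituitary cells carrying two TR response elements driving luciferase were plated for 4 h, given compound plus 1 nM T3 (final), and incubated 23.5 h at 37 C. ONE-Glo luminescence measured reporter inhibition; CellTiter-Fluor fluorescence tracked cytotoxicity.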

[27] = system: thyroid hormone receptor (rat, GH3 cells); assay: qHTS assay to identify small molecule agonists of the thyroid receptor (TR) signaling pathway (AID 743066; calls by dose curve)
[28] = qHTS assay to identify small molecule antagonists of the estrogen receptor alpha (ER-alpha) signaling pathway - cell viability counter screen (AID 743074; calls by dose curve;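 also: HEK293 cells carrying ER-alpha-UAS-bla reporter stimulated with 17beta-estradiol; nearly all actives have a fitted effect of over 45% in size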)
[29] = qHTS assay to identify small molecule antagonists of the estrogen receptor alpha (ER-alpha) signaling pathway using the BG1 cell line - cell viability counter screen (AID 743081);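 also: compound given together with 17beta-estradiol as the ER stimulus; nearly all actives have a fitted effect of over 45% in size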
[30] = qHTS assay to identify small molecule that activate the aryl hydrocarbon receptor (AhR) signaling pathway - cell viability counter screen (AID 743086)
Procedure, shortened: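 HepG2-AhR-luc (HG2L7.5c1) cells, 4000/well, were preincubated 5 h at 37C, exposed to compound in qHTS format for 24 hr at 37C, then given CellTiter-Fluor for 30 min; viability was read as fluorescence in the reporter wells.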

[31] = qHTS assay to identify small molecule antagonists of the estrogen related receptor signaling pathway with the pleiotropic PPARgamma coactivator (PGC) from Tox21 10K library (AID 1224841; call rule not given here; also: actives are mostly falling curves and most rising ones were filed inactive; nearly all actives have a fitted effect of over 50% in size)
Procedure, shortened: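 In the PGC/ERR line, DMSO solutions of test chemicals are pin-delivered to 2,000 cells/well six hours after dispensing. Following eighteen hours' incubation, One-Glo reagent is added and luminescence recorded.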

[32] = qHTS assay to identify small molecule agonists of the estrogen related receptor signaling pathway with the pleiotropic PPARgamma coactivator (PGC) from Tox21 10K library (AID 1224842); also: nearly all actives have a fitted effect of over 15% in size
Procedure, shortened: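 PGC/ERR reporter cells (NTP line) were seeded 2,000 per well, rested 6 h at 37 C/5% CO2, then pin-dosed with compounds in DMSO for 18 h at 37 C; luciferase read by One-Glo luminescence after 30 min at room temperature.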

[33] = qHTS assay to identify small molecule antagonists of the estrogen related receptor (ERR) signaling pathway from Tox21 library (AID 1224848); also: nearly all actives have a fitted effect of over 50% in size
Procedure, shortened: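 First, 2,000 ERR cells per well were plated and held 6 h at 37 C/5% CO2. Next, compounds in DMSO were pinned in and left 18 h at 37 C. Finally, ONE-Glo was added and luminescence read after 30 min at room temperature.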

[34] = qHTS assay to identify small molecule agonists of the estrogen related receptor (ERR) signaling pathway from Tox21 library (AID 1224849; calls by dose curve; also: nearly all actives have a fitted effect of over 15% in size); settings: ERR reporter cell line, ONE-Glo luciferase, 18 h
Procedure, shortened: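 Reporter cells (ERR, NTP source) treated with Tox21 10K compounds 18 h, 37 C. Readout: ONE-Glo luminescence, 30 min RT.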

[35] = qHTS assay to identify small molecule antagonists of the estrogen receptor alpha (ER-alpha) signaling pathway using the BG1 cell line in the presence of 0.1 nM 17-beta-estradiol - cell viability counter screen (AID 1259241); also: nearly all actives have a fitted effect of over 40% in size
Procedure, shortened: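 VM7Luc4E2 cells (endogenous ER-alpha, 4×ERE-luciferase), hormone-starved 5 days in charcoal-stripped FBS, were treated with compounds plus 0.1 nM 17beta-estradiol for 22 hr at 37C; viability read in same wells as CellTiter-Fluor live-cell protease fluorescence.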

[36] = qHTS assay to identify small molecule antagonists of the androgen receptor (AR) signaling pathway using the MDA cell line in the presence of 0.5 nM R1881 - cell viability counter screen (AID 1259242); also: nearly all actives have a fitted effect of over 45% in size
Procedure, shortened: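 Human breast carcinoma MDA-kb2 cells, cultured without CO2, receive compounds alongside 0.5 nM (final) R1881 agonist. After 16 hr at 37C, viability is taken as live-cell protease signal.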

[37] = qHTS assay to identify small molecule phospholipidosis (PLD) inducers (AID 1259344; active = well fitted curve in the direction sought with a large enough effect; an effect the other way counts as inactive or inconclusive)
Procedure, shortened: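 Cells (HepG2, 900 per well) attach for 4 h, receive LipidTOX Red and compound together, incubate 24 h at 37 C, are fixed 30 min with paraformaldehyde/Hoechst, then imaged at one site per well.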

[38] = target: Nuclear receptor subfamily 1 group I member 2 (Homo sapiens) (UniProt O75469); assay: Human pregnane X receptor (PXR) small molecule agonists, qHTS assay (AID 1346982); also: nearly all actives have a fitted effect of over 35% in size
Chain of Nuclear receptor subfamily 1 group I member 2 (Homo sapiens) (O75469 whole entry, looked up): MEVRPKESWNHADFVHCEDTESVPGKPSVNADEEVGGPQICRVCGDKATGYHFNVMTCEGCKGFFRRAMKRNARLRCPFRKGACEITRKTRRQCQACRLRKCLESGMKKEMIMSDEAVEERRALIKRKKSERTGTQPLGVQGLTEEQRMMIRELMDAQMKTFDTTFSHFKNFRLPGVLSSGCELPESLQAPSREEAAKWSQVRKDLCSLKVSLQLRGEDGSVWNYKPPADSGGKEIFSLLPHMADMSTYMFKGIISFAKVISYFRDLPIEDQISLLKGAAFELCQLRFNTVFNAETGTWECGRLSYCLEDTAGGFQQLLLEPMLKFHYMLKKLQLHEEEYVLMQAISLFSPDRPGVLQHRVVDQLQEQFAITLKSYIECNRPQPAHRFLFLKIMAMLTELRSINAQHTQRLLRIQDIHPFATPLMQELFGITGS
Procedure, shortened: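 After plating in 5% charcoal-stripped FBS and a 5 hr rest, PXR-Luc HepG2 cells received compounds in DMSO. Following 24 hr at 37 C, ONE-Glo was added and light output read.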

[39] = target: Acetylcholinesterase (Homo sapiens) (UniProt P22303); assay: Acetylcholinesterase (AChE) small molecule antagonists: colormetric cell-based qHTS assay (AID 1347395; calls by dose curve; also: nearly all actives have a fitted effect of over 30% in size)
Chain of Acetylcholinesterase (Homo sapiens) (P22303 whole entry, looked up): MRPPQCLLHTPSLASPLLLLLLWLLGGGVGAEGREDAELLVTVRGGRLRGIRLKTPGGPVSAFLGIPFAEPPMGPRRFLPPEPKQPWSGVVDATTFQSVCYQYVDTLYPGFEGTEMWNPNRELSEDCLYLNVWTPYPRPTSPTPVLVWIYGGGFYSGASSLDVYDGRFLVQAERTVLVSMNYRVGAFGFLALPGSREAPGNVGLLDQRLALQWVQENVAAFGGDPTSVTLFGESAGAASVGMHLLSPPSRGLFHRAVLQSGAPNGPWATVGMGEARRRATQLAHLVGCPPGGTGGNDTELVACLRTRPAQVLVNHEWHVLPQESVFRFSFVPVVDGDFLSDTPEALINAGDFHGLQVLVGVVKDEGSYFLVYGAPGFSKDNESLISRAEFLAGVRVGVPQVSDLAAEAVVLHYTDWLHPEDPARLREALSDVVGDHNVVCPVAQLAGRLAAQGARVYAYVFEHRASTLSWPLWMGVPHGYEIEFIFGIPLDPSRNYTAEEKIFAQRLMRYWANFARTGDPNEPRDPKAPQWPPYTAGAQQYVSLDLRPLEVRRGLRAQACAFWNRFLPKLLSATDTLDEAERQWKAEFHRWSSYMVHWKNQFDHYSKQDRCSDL
Procedure, shortened: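 SH-SY5Y cells, plated overnight at 37 C, were exposed to compounds for 30 min at 37 C and 5% CO2. Acetylthiocholine plus DTNB was then added, and thiocholine from endogenous AChE was quantified colorimetrically after 90 min at 37 C.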

[40] = target: Acetylcholinesterase (Homo sapiens) (UniProt P22303); assay: Acetylcholinesterase (AChE) small molecule antagonists: enzyme-based qHTS assay (AID 1347397; calls by dose curve; also: nearly all actives have a fitted effect of over 55% in size); settings: Potency: AChE enzyme activity inhibition; outcome: AChE enzyme activity inhibition
Procedure, shortened: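 Tox21 library chemicals are tested in qHTS format against recombinant human AChE. The enzyme, dispensed at 50 mU/mL, sits with compound for 30 min at room temperature. A DTNB–acetylthiocholine cocktail follows, and colour is read after 10 min.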

[41] = target: Acetylcholinesterase (Homo sapiens) (UniProt P22303); assay: Acetylcholinesterase (AChE) small molecule antagonists: fluorescence cell-based qHTS assay (AID 1347398; calls by dose curve; also: nearly all actives have a fitted effect of over 50% in size); settings: Potency: AChE activity; outcome: AChE activity
Procedure, shortened: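 Cellular AChE inhibition: SH-SY5Y cells treated with test chemical for 30 min at 37 C, then acetylthiocholine hydrolysis followed over 40 min at room temperature via thiocholine-reactive Thiolite Green fluorescence (490/520 nm).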

[42] = target: Acetylcholinesterase (Homo sapiens) (UniProt P22303); assay: Acetylcholinesterase (AChE) small molecule antagonists: enzyme-based qHTS assay with human liver microsomes (AID 1347399; calls by dose curve; also: nearly all actives have a fitted effect of over 60% in size); settings: Potency: qHTS inhibition; outcome: qHTS inhibition
Procedure, shortened: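 Recombinant human AChE (50 mU/mL in the enzyme mix) and human liver microsomes (0.25 mg/mL final) were preincubated with compound and NADPH (0.25 mg/mL final) for 30 min at 37 C. Acetylthiocholine/DTNB was then added; thiocholine was read colorimetrically after 10 min at room temperature.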
% is scaled to controls: 0 for no effect and ±100 for the full control effect.

O=C(O)/C=C\C(=O)O
inactive: Potency [1] | Potency [2] | Potency [3] | Potency [4] | Potency [5] | outcome [6] | Potency [7] | Potency [8] | outcome [9] | Potency [10] | Potency [11] | outcome [12] | outcome [13] | Potency [14] | Potency [15] | Potency [16] | Potency [17] | Potency [18] | Potency [19] | Potency [20] | Potency [21] | Potency [22] | Potency [23] | Potency [24] | Potency [25] | Potency [26] | Potency [27] | Potency [28] | Potency [29] | Potency [30] | Potency [31] | Potency [32] | Potency [33] | activity change, positive = activation ([34]; at 42.5 µM (top of the series)) 6.09% | activity change, positive = activation ([34]; at 92.4 µM (top of the series)) 3.24% and 1.53% | Potency [35] | Potency [36] | Potency [37] | Potency [38] | Potency [39] | Potency [40] | Potency [41] | Potency [42]
